Experimental data as given in ChEMBL document CHEMBL4513146, “CO-ADD screening of Karazin Kharkiv National University (Ukraine) compounds”.
Potency and affinity values are given separately.

How the values were obtained:
Staphylococcus aureus = conditions: Concentration 32 ug.mL-1;; ASSAY_TEST Inhibition of Bacterial Growth; detection method Absorption (OD600); MEDIA CAMHB; plate type 384well; NBS; CORNING #3640; time 18 hr
Escherichia coli = conditions: Concentration 32 ug.mL-1;; ASSAY_TEST Inhibition of Bacterial Growth; detection method Absorption (OD600); MEDIA CAMHB; plate type 384well; NBS; CORNING #3640; time 18 hr

Structure (SMILES) | Inhibition (Staphylococcus aureus) | Inhibition (Escherichia coli)
Cc1ccc(CN(c2cccc(F)c2)S(=O)(=O)c2ccc3nnc(C)n3c2)cc1 | -4.51% | -15.84%
C=Cc1ccc(CN(c2ccc(C(C)C)cc2)S(=O)(=O)c2cccn3cnnc23)cc1 | 7.94% | 0.1%
O=C(Cn1nc2c3sc(N4CCCC4)nc3ncn2c1=O)Nc1cccc(Br)c1 | 14.01% | 2.84%
Cc1cc(C)cc(NC(=O)Cn2nc3ccc(SC(C)(C)C)nn3c2=O)c1 | 9.02% | -2.5%
CCC(C)NC(=O)c1ccc2c(=O)n(C3CC3)c3nn(CC(=O)NC(C)C)c(=O)n3c2c1 (stereo unspecified) | 10.01% | -2.07%
CCCN(C)c1nccn2c(=O)n(CC(=O)Nc3ccc(Br)cc3)nc12 | 8.04% | -5.88%
CCc1cccc(NC(=O)Cn2c(=O)c3nnc(C(C)C)n3c3ccccc32)c1 | 12.07% | 8.67%
COc1ccc(N(Cc2cccc(Cl)c2)S(=O)(=O)c2ccc3nncn3c2)cc1 | -10.84% | -8.34%
Cc1cccc(NC(=O)Cn2nc3ccc(-c4ccc(Cl)cc4)nn3c2=O)c1C | 5.25% | -5.96%
CCOc1ccc(C(=O)CSc2nnc3c(=O)n(-c4ccc(C)c(C)c4)ccn23)cc1 | 9.97% | -11.39%
COc1ccccc1Cn1c(=O)c2sccc2n2c(=O)n(Cc3ccc(Br)cc3)nc12 | 5.17% | 2.24%
CC(C)Sc1ccc2nn(CC(=O)Nc3ccccc3F)c(=O)n2n1 | -5.65% | 3.66%
Cc1cc(C)cc(Oc2nccn3c(=O)n(CC(=O)Nc4cccc(Cl)c4)nc23)c1 | -12.18% | -3.44%
O=C(Cn1nc2ccc(Sc3ccccc3)nn2c1=O)Nc1ccc(F)c(Cl)c1 | 8.3% | -2.75%
O=c1c2nn(Cc3ccccc3F)c(=O)n2ccn1-c1ccccc1 | 4.1% | -4.13%
Cc1nnc2c(=O)n(CC(=O)Nc3ccc(Cl)cc3F)c3ccccc3n12 | 7.03% | -1.92%
CCOc1ccc(NC(=O)Cn2nc3c(N4CCCC(C)C4)nccn3c2=O)cc1 (stereo unspecified) | 4.96% | -4.53%
CCc1nnc2ccc(S(=O)(=O)N(Cc3cccc(F)c3)c3ccc(OC)cc3)cn12 | 7.39% | -21.14%
